Compound activity as filed in PubChem.
DT40 TDP1 no CPT – qHTS for Inhibitors of human tyrosyl-DNA phosphodiesterase 1 (TDP1): qHTS in cells in absence of CPT; 420,000 compounds, 15% hits; DT40 Tdp1-/- hTDP1 cells, no CPT, ATP luminescence, 48 h; Potency, µM (top dose mostly 46.2 µM), without a hit: top-dose activity change, negative = growth inhibition, usual class: inhibitors; note: potency is the fitted concentration of half-maximal effect; nearly all actives have a fitted effect of over 55% in size
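Camptothecin absent (DMSO only). Human TDP1-complemented DT40 knockout cells, 400 cells/well, 37 °C for minimum 48 hr; ATP measured via CellTiter-Glo, 30 min dark incubation, luminescence.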
VP16 counter – VP16 counterscreen qHTS for inhibitors of ROR gamma transcriptional activity. 310,000 compounds, 3.5% hits. Potency, µM (top dose mostly 53.6 µM), for the others: at the highest dose activity, negative = inhibition, most hits filed as inhibitors. Drosophila S2 Gal4-VP16 UAS-luciferase, luminescence, 20 h. AID 2546, 2010;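 note: Gal4-VP16 expression switched on by copper sulfate through the metallothionein promoter; potency is the fitted concentration of half-maximal effect; nearly all actives have a fitted effect of over 50% in size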
RORg inh – qHTS for inhibitors of ROR gamma transcriptional activity. 310,000 compounds, 5.4% hits. Drosophila S2 Gal4-RORgamma UAS-luciferase reporter, 20 h. AID 2551, 2010. Nuclear receptor ROR-gamma (Mus musculus), P51450. Potency, µM (highest dose often 53.6 µM), without a hit: at the highest dose activity change, negative = inhibition, most hits filed as inhibitors; note: potency is the fitted concentration of half-maximal effect; nearly all actives have a fitted effect of over 60% in size
Target sequence (P51450 whole entry, looked up, the tested form may be a part): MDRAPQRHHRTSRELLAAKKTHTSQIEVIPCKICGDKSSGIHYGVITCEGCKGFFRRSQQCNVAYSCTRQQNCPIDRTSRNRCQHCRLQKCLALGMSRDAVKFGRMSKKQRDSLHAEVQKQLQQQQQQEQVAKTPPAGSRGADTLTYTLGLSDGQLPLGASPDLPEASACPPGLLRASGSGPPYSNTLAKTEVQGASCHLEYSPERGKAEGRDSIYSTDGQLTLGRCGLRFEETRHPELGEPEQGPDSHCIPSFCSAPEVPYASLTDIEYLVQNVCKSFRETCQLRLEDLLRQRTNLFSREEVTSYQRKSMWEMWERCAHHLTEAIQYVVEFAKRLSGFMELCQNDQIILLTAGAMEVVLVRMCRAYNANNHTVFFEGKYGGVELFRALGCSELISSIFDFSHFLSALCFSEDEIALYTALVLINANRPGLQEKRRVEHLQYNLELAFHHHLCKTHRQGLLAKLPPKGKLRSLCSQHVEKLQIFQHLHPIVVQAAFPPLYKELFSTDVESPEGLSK
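Schneider cells (Drosophila), stable Gal4 DBD–ROR gamma + UAS-luc; 1 hr cmpd preincubation; Cu2+ induction 700 uM final; 20 hr ambient; luminescence.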
DT40 TDP1 CPT – qHTS for Inhibitors of human tyrosyl-DNA phosphodiesterase 1 (TDP1): qHTS in cells in presence of CPT; chicken DT40 Tdp1-/-;hTDP1 cells + 20 nM CPT, ATP luminescence, 48 h; Potency, µM (titrated, usually from 46.2 µM), inactives show top-dose activity change, negative = growth inhibition, hits mostly inhibitors; 420,000 compounds, 12% hits; note: potency is the fitted concentration of half-maximal effect; nearly all actives have a fitted effect of over 55% in size
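Chicken DT40 Tdp1-/- cells stably complemented with human TDP1 were seeded at 400 cells/well in medium containing 20 nM camptothecin, exposed to pin-transferred compounds, and grown at 37 °C for at least 48 hr. Viability was read as ATP luminescence.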
IL1B secr inh – qHTS for Inhibitors of Inflammasome Signaling: IL-1-beta AlphaLISA Primary Screen; THP-1 LPS/ATP IL-1B secretion, AlphaLISA, 16 h; active compounds read low; activity change, % at 57.5 µM; 360,000 compounds, 4.7% hits; AID 743279, 2014; in the data active = activity change below about -50%; inconclusive = mostly about -30% to -49%
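Secreted IL-1B measured by AlphaLISA bead assay after 16 h compound exposure of THP-1 cells; compounds (final up to 57.5 uM) added 1 h before LPS (250 ng/mL) and ATP (1.25 mM) stimulation; lower signal means less secretion.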
LDHA inh – qHTS assay for inhibitors of human lactate dehydrogenase | activity change, % (values are at about 110 or 230 µM) | L-lactate dehydrogenase A chain (Homo sapiens), P00338 | 480,000 compounds, 0.15% hits | purified LDHA, NADH/diaphorase-resazurin fluorescence; active compounds read low; in the data active = activity change below about -30%; inconclusive = mostly about -25% to -30%;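 note: plate controls were DMSO wells for no effect and wells without enzyme for full effect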
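Resorufin fluorescence (ex540/em590), read at 0 and 20 min after diaphorase/resazurin addition, reports the NADH left after a 5 min room-temperature reaction of 2 nM human LDH5 with 0.06 mM NADH and 0.2 mM pyruvate.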
* = called active by the depositor; ? = inconclusive; . = no result given; [ ] = another dose, or the depositor's remark. The list is not random: actives were taken first. Their share in the collection is about 18%. Unless noted, calls come from the whole dose curve; as a rule, active = well fitted curve in the direction sought with a large enough effect; inconclusive = small, poorly fitted or top-dose-only effect, or another doubt; inactive = no such curve, though single readings can be large; an effect the other way counts as inactive or inconclusive. Unless noted, % is set by controls: 0 for no effect and ±100 for the full control effect.

SMILES	DT40 TDP1 no CPT	VP16 counter	RORg inh	DT40 TDP1 CPT	IL1B secr inh	LDHA inh
COc1ccc2c(c1)C=C(C(=O)Nc1ccc3ccc(=O)oc3c1)C=CO2	.	.	.	.	.	2
O=C(Nc1cccc(Oc2ccccc2)c1)C1CCCO1 (stereo unspecified)	.	.	.	.	.	7
CCOc1ccc(N(CC(=O)N/N=C/c2cc([N+](=O)[O-])ccc2Cl)S(C)(=O)=O)cc1	23µM*	-3%	-1%	?	-11	-3
COc1cc(C2CC(=O)Nc3c(-c4ccc(C)cc4)csc32)ccc1OCC(N)=O (stereo unspecified)	.	.	.	.	.	-4
COc1ccc(-n2c(COc3cccc(C)c3)n[nH]c2=S)cc1	2%	5µM*	3.5µM*	5%	18	-7
CCN(CC)c1ccc(NC(=O)CN2C(=O)c3cccnc3Oc3ccccc32)c(C)c1	16µM*	.	.	16µM*	.	18
Cc1nc2ccncc2nc1C	.	.	.	.	.	-23
CC(C)(C)N(Cc1ccccc1)C(=O)CN1C(=O)c2ccccc2S1(=O)=O	21µM*	.	.	?	2	-1
COc1ccc2c(=O)c(Oc3ccc(C(=O)O)cc3)c(C(F)(F)F)oc2c1	?	13µM*	?	?	13	0
CCOc1ccc(OCCSc2nnc(-c3ccccc3Cl)n2CCCOC)cc1	.	.	.	.	.	-7
C[C@@H](NC(=O)c1coc(=O)c(Br)c1)c1ccccc1	0.73µM*	-9%	?	0.46µM*	-6	-6
COc1cc(/C=N/Nc2nc(-c3ccc(S(=O)(=O)N(C)C)cc3)cs2)ccc1O	7.3µM*	1%	?	8.2µM*	-91*	-1
CCOc1ccc(Nc2oc(-c3ccccc3C)nc2C#N)cc1	.	.	.	.	.	-16
CC1=C(C(=O)Nc2ccc(C)cc2Cl)C2(CCCCCC2)OC1=O	?	.	.	?	.	1
COc1ccccc1Nc1cc(C(=O)NCCCN2CCOCC2)c2ccccc2n1	?	9%	30%	5%	-5	-1
CCOc1ccc(CC(=O)NCC(=O)NCc2cc(=O)n(C)c(=O)n2C)cc1	0%	-3%	-21%	6%	3	-5
S=c1[nH]nc(-c2ccccc2Cl)n1CC1CCCO1 (stereo unspecified)	0%	-7%	-8%	-1%	19	-6
COc1cc(/C=C2/CCC/C(=C\c3cc(O)c(OC)c(Cl)c3)C2=O)cc(Cl)c1O	10µM*	?	?	10µM*	-107*	12
COc1ccc(C(C(=O)NC2CCCCC2)N(Cc2cccs2)C(=O)Cc2c[nH]c3ccccc23)cc1OC (stereo unspecified)	21µM*	-7%	?	13µM*	?	-12
COc1cccc(N2CC(NC(=O)c3cc(Cl)ccc3OC)CC2=O)c1 (stereo unspecified)	16µM*	.	.	?	.	-6
O=[N+]([O-])c1ccc(OCC(O)CN2CCN(c3ccccc3F)CC2)cc1 (stereo unspecified)	?	?	1%	?	-11	-7
